From PubChem BioAssay
PLK1 PBD inh = blocks phosphopeptide binding to human PLK1 polo-box domain; P53350; Plk1 PBD binding of FITC phosphopeptide, fluorescence polarization; Potency, µM, for the others: max response, negative = inhibition, usual class: inhibitors; 2.8% of 360,000 active; AID 720504; further: series mostly up to about 57 µM; on the % scale 0 is the no-effect control and ±100 the full control effect; nearly all actives have a fitted effect of over 65% in size
G9a inh = inhibitors of human histone lysine methyltransferase G9a; Q96KQ7; G9a H3K9 monomethylation, AlphaScreen, 2 h; Potency, µM (titrated, usually from 102 µM), without a hit: top-dose activity, negative = inhibition, most hits filed as inhibitors; 8.8% of 350,000 active; AID 504332; further: on the % scale 0 is the no-effect control and ±100 the full control effect; nearly all actives have a fitted effect of over 75% in size
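AlphaScreen read-out: biotin-H3K9 peptide (500 nM) methylation by 20 nM enzyme with 20 uM SAM, 2 h at room temperature after 15 min compound preincubation; anti-monomethyl H3K9 antibody plus donor/acceptor beads, 10 min dark.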
JMJD2A Tudor = JMJD2A Tudor domain (human) inhibition; O75164; AlphaScreen JMJD2A-Tudor / H3K4me3 peptide binding; Potency, µM (series often up to 114 µM), for the others: at the highest dose activity change, negative = inhibition, hits mostly inhibitors; 4.4% of 390,000 active; AID 504339; further: on the % scale 0 is the no-effect control and ±100 the full control effect; nearly all actives have a fitted effect of over 50% in size
Target sequence (O75164 whole entry, looked up, the tested form may be a part): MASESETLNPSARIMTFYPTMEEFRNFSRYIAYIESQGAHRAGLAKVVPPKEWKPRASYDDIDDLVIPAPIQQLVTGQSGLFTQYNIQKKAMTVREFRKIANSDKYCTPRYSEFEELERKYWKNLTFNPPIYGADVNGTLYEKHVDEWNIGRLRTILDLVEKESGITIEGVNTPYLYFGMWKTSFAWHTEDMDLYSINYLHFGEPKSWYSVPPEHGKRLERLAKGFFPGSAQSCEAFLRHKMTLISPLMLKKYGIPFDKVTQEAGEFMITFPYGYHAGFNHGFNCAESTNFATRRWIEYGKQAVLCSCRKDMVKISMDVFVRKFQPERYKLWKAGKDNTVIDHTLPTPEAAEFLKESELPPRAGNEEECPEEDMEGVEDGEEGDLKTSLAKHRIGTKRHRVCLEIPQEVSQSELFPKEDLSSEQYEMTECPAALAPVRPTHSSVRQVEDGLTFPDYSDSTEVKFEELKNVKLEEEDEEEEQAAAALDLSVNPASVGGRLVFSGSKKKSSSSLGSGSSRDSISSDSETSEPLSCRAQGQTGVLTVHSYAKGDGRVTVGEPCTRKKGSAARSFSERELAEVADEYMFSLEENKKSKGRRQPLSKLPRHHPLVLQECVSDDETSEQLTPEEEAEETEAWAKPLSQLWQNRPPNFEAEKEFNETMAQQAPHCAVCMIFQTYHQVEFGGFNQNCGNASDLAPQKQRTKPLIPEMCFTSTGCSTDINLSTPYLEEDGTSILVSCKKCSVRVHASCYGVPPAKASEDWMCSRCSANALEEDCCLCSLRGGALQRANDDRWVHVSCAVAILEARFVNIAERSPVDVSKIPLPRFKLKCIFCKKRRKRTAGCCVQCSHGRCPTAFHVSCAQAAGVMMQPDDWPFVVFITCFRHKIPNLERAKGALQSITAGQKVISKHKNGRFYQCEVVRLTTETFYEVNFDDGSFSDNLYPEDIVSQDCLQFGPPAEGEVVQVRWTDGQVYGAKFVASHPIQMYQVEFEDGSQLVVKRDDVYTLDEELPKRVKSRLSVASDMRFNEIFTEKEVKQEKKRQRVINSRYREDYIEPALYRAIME
HP1b chromo inh = inhibitors of HP1-beta chromodomain binding to methylated histone tails | 0.56% of 390,000 active | AlphaScreen HP1-beta / biotin-H3K9me3 peptide binding | AID 540317 | Potency, µM (series often up to 114 µM), for inactives: top-dose activity change, negative = inhibition, most hits filed as inhibitors; further: nearly all actives have a fitted effect of over 70% in size
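AlphaScreen: HP1-beta (50 nM) preformed 30 min with biotin-H3(1-18)K9me3 peptide (50 nM) in PBS pH 7.4, 0.01% Tween-20. Compound added for 30 min at RT, then streptavidin donor/nickel chelate acceptor beads (10 ug/mL) for 30 min.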
12-LOX inh = inhibitors of human 12S-lipoxygenase ALOX12 | P18054 | Potency, µM (top dose mostly 108 µM), without a hit: at the top dose activity change, negative = inhibition, hits mostly inhibitors | purified 12hLO, xylenol orange hydroperoxide absorbance | 1.1% of 580,000 active; further: on the % scale 0 is the no-effect control and ±100 the full control effect
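Hydroperoxide product was detected by ferrous iron/xylenol orange as the 573 to 405 nm absorbance ratio. Arachidonic acid at 40 uM (final) was turned over for 30 min at room temperature by 150 nM human 12hLO, pH 7.0 Hepes buffer, after 15 min compound preincubation.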
BAZ2B block = BAZ2B (human) inhibition; AID 504333; AlphaScreen BAZ2B-H3K14Ac peptide displacement; Potency, µM (highest dose often 114 µM), for the others: at the top dose activity change, negative = inhibition, most hits filed as inhibitors; 4.4% of 360,000 active; Q9UIF8; further: on the % scale 0 is the no-effect control and ±100 the full control effect; nearly all actives have a fitted effect of over 60% in size
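Compounds, titrated to a top concentration of 110 uM, were incubated 30 min at room temperature with preformed BAZ2B/acetyl-K14 H3 peptide complex (50 nM each). Proximity signal was measured by AlphaScreen after 20 min with beads.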
Active calls of the source: *; ? = inconclusive; . = no result shown; [ ] = another dose, or the depositor's remark. The list is not random: actives were taken first. Their share in the collection is about 9%. The call rests on the fitted dose curve; in most records, active means well fitted curve in the direction sought with a large enough effect; inconclusive means small, poorly fitted or top-dose-only effect, or another doubt; inactive means no such curve, though single readings can be large; an effect the other way counts as inactive or inconclusive. Potency means the concentration at half of the fitted maximal effect.

SMILES	PLK1 PBD inh	G9a inh	JMJD2A Tudor	HP1b chromo inh	12-LOX inh	BAZ2B block
CCOC(=O)c1c(NC(=O)c2cccs2)sc(C(=O)N2CCOCC2)c1C	-13%	.	-3%	8%	16%	.
COc1cc2c(cc1OC)C1(Nc3c-2c(Cc2ccccc2)nn3-c2ccccc2)C(=O)Nc2ccccc21 (configuration not stated)	0%	40µM*	?	-27%	?	50µM*
O=C1CC(SCCc2nc3ccccc3[nH]2)C(=O)N1c1ccc(F)cc1 (configuration not stated)	-7%	45µM*	-16%	18%	21%	-31%
Cc1ccc(/C=N/n2c(COc3ccccc3)n[nH]c2=S)o1	?	13µM*	56µM*	-3%	?	-33%
Cc1nc2nc(C)c(NS(=O)(=O)c3ccc(CC(C)C)cc3)c(=O)n2[nH]1	-13%	40µM*	1%	-4%	-8%	12%
NC(=O)CC(NC(=O)c1cccc(Br)c1)c1ccc(NC2CCCCCCC2)c([N+](=O)[O-])c1 (configuration not stated)	3%	20µM*	?	-5%	?	?
CC(c1nc2ccccc2s1)N(C)C(=O)c1ccc(S(=O)(=O)Nc2ccccc2)cc1 (configuration not stated)	.	.	.	.	-18%	.
COc1ccccc1N1CCN(C(=O)CCn2cnc3onc(-c4ccc(F)cc4)c3c2=O)CC1	.	-29%[59 µM]	-36%	-14%	-17%	-1%[57.1 µM]
CCOC(=O)c1ccccc1NC(=O)COc1ccccc1-c1nnc(-c2ccccc2)o1	.	21%[59 µM]	-10%	14%	-7%	-16%
CC(=O)N(c1ccc2oc(=O)sc2c1)S(=O)(=O)c1ccc(C(=O)O)cc1	?	18µM*	-24%	11%	-5%	-15%
S=C(NCCC(c1ccccc1)c1ccccc1)Nc1cccc(Cl)c1	-5%	-9%[0.501 µM]	-1%	28%	22µM*	-4%
O=C1SC(c2ccccc2)=N/C1=C/c1ccco1	-8%	50µM*	?	-13%	?	-30%
O=c1c2cc(F)ccc2[nH]c(=S)n1CCCN1CCOCC1	-4%	50µM*	-30%	26%	-1%	-10%
CC1=NN(c2ccc(C)cc2C)C(=O)C1C(c1ccccc1O)C1C(=O)N(c2ccc(C)cc2C)N=C1C (configuration not stated)	?	1%[59 µM]	-24%	4%	1%	-10%
O=C(CCC(=O)OCC(=O)c1cccc([N+](=O)[O-])c1)Nc1cccc(Cl)c1Cl	-5%	-43%	-4%	25%	-2%	0%
COc1cc(C=Nc2ccccc2C(=O)Nc2ccccc2)cc(OC)c1OC	-4%	12%	-6%	23%	-11%	6%
COc1cccc(C2=NN(C(=O)c3ccco3)C(c3ccco3)C2)c1 (configuration not stated)	-11%	45µM*	-33%	0%	-17%	?
Cc1cccc(N2CCC(N=CN(C)C)=N2)c1	-8%	4µM*	?	6%	45µM*	-24%
CC(C)[C@H](N)c1nnc2n1N=C(c1ccc(Cl)cc1)CS2	4%	?	8%	43%	6%	-10%
COc1cc(/C=C(\C#N)C(=O)NCCc2ccccc2)cc(OC)c1O	36%	32µM*	-15%	4%	-16%	-8%
CC(C)(C)c1csc(NC(=O)Cc2ccc(S(=O)(=O)N3CCOCC3)s2)n1	-10%	?	-31%	-17%	-13%	-6%
CCCCCC(=C/c1ccccc1)/C=N/Nc1nncc2ccccc12	.	.	.	.	-1%	.
Cc1ccc2c(c1)cc(CN(Cc1ccco1)C(=O)COc1ccccc1)c1nnnn12	24µM*	?	-32%[57.1 µM]	?	4%	8%
CCOC(=O)c1ccc(NC(=S)NC(=O)C2CCCC2)cc1	-8%	-7%	-3%	42%	40µM*	-15%
CN1/C(=C/C(=O)C2CCC2)Sc2ccccc21	-13%	?	-20%	31%	-21%	?
SMILES	PLK1 PBD inh	G9a inh	JMJD2A Tudor	HP1b chromo inh	12-LOX inh	BAZ2B block
Cc1cccc(C)c1-n1nnnc1C(C1CC1)N1CCN(C/C=C/c2ccccc2)CC1 (configuration not stated)	-7%	.	.	.	-25%	.
CCN(CC)S(=O)(=O)c1ccc(C(=O)NCCCn2ccnc2)cc1	-4%	12%	8%[57.1 µM]	42%	-17%	0%
O=C(N[C@@H](Cc1ccccc1)C(=O)CCl)OCc1ccccc1	30µM*	15µM*	-9%	55%	-21%	4%
CCc1ccc(N(CC)C(=O)c2sc3nc4n(c(=O)c3c2C)CCCC4)cc1	.	16µM*	79µM*	25%	?	25µM*
CC(=O)c1ccc(Nc2nc(=O)c3cccnc3s2)cc1	-3%	?	-11%	20%	-3%	-3%
CCNc1cc2c(cc1O)CCC1C2CCC2(C)C(O)CCC12 (configuration not stated)	?	.	89µM*	?	?	.
c1ccc(COc2ccc(OCCCN3CCCC3)cc2)cc1	-6%	6.3µM*	20µM*	-9%	-22%	50µM*
Cc1ccc(C(=O)N/C(=C\c2ccco2)C(=O)N2CCCCC2)cc1	-5%	45µM*	-20%	?	?	-13%
Cn1c(C(=O)NCC2CCCO2)cc2c(=O)n3ccccc3nc21 (configuration not stated)	-2%	2%	-10%	27%	-4%	5%
Cc1occc(=O)c1OCc1c(F)cccc1Cl	21µM*	8%	-16%	-14%	5%	-2%
Cc1ccc(S(=O)(=O)N2CCOCC2)cc1NC(=O)COC(=O)C1CCC1	1%	.	.	.	-47%	.
CC1=NN(c2ccccc2)C(=O)/C1=C\c1cn(-c2ccccc2)nc1C	-15%	?	?	8.9µM*	6%	.
Cn1nc(C(C)(C)C)cc1C(=O)O	-11%	6%[12.7 µM]	-16%	32%	-7%	?
C=CCn1ccc2c([N+](=O)[O-])cccc2c1=O	-12%	12%[12.7 µM]	-16%	-2%	-17%	-20%
N=C(N)c1cccc(COc2ccccc2)c1	.	.	.	.	5%	.
CCCCCCC(=O)NN1CCN(C)CC1	0%	0%[12.7 µM]	0%	30%	35%	10%
CO/N=C/C(=N\Nc1ccc(C)cc1)C(=O)c1ccc(OC)cc1	-3%	-42%	-27%	13%	13%	-30%
CCCn1nnnc1NCc1ccc(SC)cc1	5%	?	-12%	47%	272%	-25%
O=C(NCc1ccco1)c1ccccc1-c1nc(-c2ccccc2)no1	-11%	-6%	-21%	-5%	-6%	56µM*
CN(C)c1ccc(C(N)=S)cc1	.	.	.	.	16µM*	.
